Source: the supplement of paper PMC10515830
Structures can show the parent of a compound that is named as a salt.

Assays:
Conditions in all cases: 10 µM; exposure time 6 h
[1] = tested on: Danio rerio larvae (5 dpf); assay: difference in excitability vs DMSO (percentage points); higher = more excitable than DMSO
Procedure, shortened: (§1)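 Wild-type 5 dpf zebrafish larvae in 96-well plates were given 100 µL egg water containing library compound at 10 µM final for 6 h. After 3 h of exposure, plates at 28.5 ℃ were photographed every 6 s during a 3-h programme of moving lines and 100 ms, 400Hz tones. Z-LaP Tracker (a DeepLabCut model) quantified each behaviour, averaged over 48 larvae per compound. Values are the compound mean minus the DMSO-vehicle control, in percentage points.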

[2] = tested on: Danio rerio larvae (5 dpf); assay: difference in startle response vs DMSO (percentage points); higher = stronger startle than DMSO
Procedure, shortened: as §1

[3] = tested on: Danio rerio larvae (5 dpf); assay: difference in activity during first hour vs DMSO (percentage points); higher = more activity than DMSO
Procedure, shortened: as §1

[4] = tested on: Danio rerio larvae (5 dpf); assay: difference in habituation to acoustic stimuli vs DMSO (percentage points); higher = more habituation than DMSO
Procedure, shortened: as §1

[5] = tested on: Danio rerio larvae (5 dpf); assay: difference in combined optomotor response to red, green and blue moving lines vs DMSO (percentage points); higher = stronger optomotor response than DMSO
Procedure, shortened: as §1

SMILES | difference in excitability [1] | difference in startle response [2] | difference in activity during first hour [3] | difference in habituation to acoustic stimuli [4] | difference [5]
Nc1nc(-n2cc(C(=O)O)c(=O)c3cc(F)c(N4CC(O)C4)c(Cl)c32)c(F)cc1F [Delafloxacin] | 14.4 | 12.8 | -8.49 | 7.81 | 9.67
C=CC(=O)N1CCC[C@@H](n2nc(-c3ccc(Oc4ccccc4)cc3)c3c(N)ncnc32)C1 [Ibrutinib] | 14.1 | 0.877 | -6.73 | -6.76 | 9.38
CCCCc1oc2ccccc2c1C(=O)c1cc(I)c(OCCN(CC)CC)c(I)c1 [Amiodarone (hydrochloride)] | 8.93 | -3.14 | 8.93 | -15.9 | -11.8
CNC(=O)c1ccc(N2C(=S)N(c3ccc(C#N)c(C(F)(F)F)c3)C(=O)C2(C)C)cc1F | 13.3 | 4.28 | -11 | -1.47 | -0.198
COCCOC(=O)C1=C(C)NC(C)=C(C(=O)OC(C)C)C1c1cccc([N+](=O)[O-])c1 (stereo not given) [Nimodipine] | 7.48 | -6.36 | 11.8 | -10.8 | -14.5
C[C@]12CCC(=O)C=C1CC[C@@H]1[C@@H]2[C@@H](O)C[C@@]2(C)[C@H]1CC[C@]2(O)C(=O)CO [Hydrocortisone] | 1.87 | 0.52 | 14.7 | 1.82 | 9.96
Cc1nc2n(c(=O)c1CCN1CCC(c3noc4cc(F)ccc34)CC1)CCCC2 [Risperidone] | 14.4 | 5.09 | 7.15 | 4.04 | -1.6
C[C@](N)(Cc1ccc(O)cc1)C(=O)O [Metyrosine] | 0.523 | 8.55 | -8.67 | 12.3 | -4.59
CO/N=C(\C(=O)N[C@@H]1C(=O)N2C(C(=O)O)=C(CSc3nc(=O)c(O)nn3C)CS[C@H]12)c1csc(N)n1 [Ceftriaxone (sodium salt hydrate)] | 3.71 | 4.15 | 12 | -2.08 | 8.58
O=C(c1ccccc1)c1ccc2n1CCC2C(=O)O (stereo not given) [Ketorolac (tromethamine salt)] | -0.0297 | 5.09 | -3.37 | 7.86 | -1.11
CC1(C)NC(=O)N(c2ccc([N+](=O)[O-])c(C(F)(F)F)c2)C1=O [Nilutamide] | 3 | -2.08 | -12.2 | 3.08 | -5.94
COc1cc2c(cc1OC)C(=O)C(CC1CCN(Cc3ccccc3)CC1)C2 (stereo not given) [Donepezil] | 12 | -0.487 | -0.402 | -0.748 | -2.38
CCc1cc2c(cc1CC)CC(NC[C@H](O)c1ccc(O)c3[nH]c(=O)ccc13)C2 [Indacaterol] | -0.786 | 4.28 | -1.22 | 3.2 | -2.46
CC[C@H](C)[C@@H]1NC(=O)[C@H](Cc2ccc(O)cc2)NC(=O)[C@@H](N)CSSC[C@@H](C(=O)N2CCC[C@H]2C(=O)N[C@@H](CC(C)C)C(=O)NCC(N)=O)NC(=O)[C@H](CC(N)=O)NC(=O)[C@H](CCC(N)=O)NC1=O [Oxytocin (acetate)] | -2.14 | 1 | -5.61 | 2.03 | 4.29
C[C@H](CCC(=O)O)[C@H]1CC[C@H]2[C@@H]3[C@H](O)C[C@@H]4C[C@H](O)CC[C@]4(C)[C@H]3C[C@H](O)[C@]12C [Cholic Acid] | -2.04 | 2.75 | 8.68 | 3.98 | -1.08
C[N+]1(C)[C@@H]2CC[C@H]1C[C@@H](OC(=O)C(O)c1ccccc1)C2 (stereo not given in full) [Methylhomatropine (bromide)] | 5.63 | 0.325 | 2.46 | 1.2 | -3.01
C/C(O)=C(\C#N)C(=O)Nc1ccc(C(F)(F)F)cc1 | 5.48 | 1.5 | -4.86 | 6.45 | 3.09
CN(C)CCc1c[nH]c2ccc(C[C@H]3COC(=O)N3)cc12 [Zolmitriptan] | -7.59 | 9.39 | -0.487 | 4.76 | 10.3
Clc1ccc2c(c1)C(N1CCNCC1)=Nc1ccccc1O2 [Amoxapine] | 6.07 | -0.987 | 35.7 | -1.72 | 12.4
Cc1nc2c([nH]1)-c1ccccc1N(C(=O)c1ccc(NC(=O)c3ccccc3-c3ccccc3)cc1)CC2 [Conivaptan (hydrochloride)] | 12.9 | 4.28 | -10.7 | 3.17 | -0.877
C[C@@H]1C[C@H]2[C@@H]3CCC4=CC(=O)C=C[C@]4(C)[C@@]3(F)[C@@H](O)C[C@]2(C)[C@H]1C(=O)CO [Desoximetasone] | 2.03 | 4.16 | -4.98 | 2.48 | 0.705
OCCOc1ccc(/C(=C(/CCCl)c2ccccc2)c2ccccc2)cc1 [Ospemifene] | 6.62 | -3.99 | -12.6 | -8.31 | -16.5
O=C(O)C[C@H](O)C[C@H](O)/C=C/c1c(C2CC2)nc2ccccc2c1-c1ccc(F)cc1 [Pitavastatin (calcium salt)] | 10.2 | -3.29 | 4.76 | -3.94 | 13.1

SMILES | difference in excitability [1] | difference in startle response [2] | difference in activity during first hour [3] | difference in habituation to acoustic stimuli [4] | difference [5]
C=C1[C@H](CO)[C@@H](O)C[C@@H]1n1cnc2c(=O)[nH]c(N)nc21 [Entecavir (hydrate)] | -1.86 | 2.04 | -1.96 | 5.32 | 0.96
CCOc1nc2cccc(C(=O)OCc3oc(=O)oc3C)c2n1Cc1ccc(-c2ccccc2-c2noc(=O)[nH]2)cc1 [Azilsartan Medoxomil] | 6.47 | -1.67 | -8.07 | 5.02 | -2.25
Fc1ccc([C@@H]2CCNC[C@H]2COc2ccc3c(c2)OCO3)cc1 [Paroxetine (hydrochloride)] | 11 | -3.61 | -22.3 | -3.35 | -11.4
N#C[C@@H]1C[C@@H]2C[C@@H]2N1C(=O)[C@@H](N)C12CC3CC(CC(O)(C3)C1)C2 [Saxagliptin (hydrochloride)] | 4.61 | -1.75 | 11.5 | 5.75 | 2.16
CC(C)(O)c1ccccc1CC[C@@H](SCC1(CC(=O)O)CC1)c1cccc(/C=C/c2ccc3ccc(Cl)cc3n2)c1 [Montelukast (sodium salt)] | 10.4 | 2.54 | -3.93 | 1.58 | 3.42
CNC1(C)C2CCC(C2)C1(C)C (stereo not given) [Mecamylamine (hydrochloride)] | 3.59 | -1.88 | -1.28 | -4.36 | 11.1
CCCCCOC(=O)Nc1nc(=O)n([C@@H]2O[C@H](C)[C@@H](O)[C@H]2O)cc1F [Capecitabine] | -2.56 | -2.24 | -0.876 | -0.579 | -1.26
Cc1ccc(=O)n(-c2ccccc2)c1 [Pirfenidone] | -2.03 | 3.37 | 0.0618 | 2.62 | 8.23
Cc1[nH]c(=O)c(C#N)cc1-c1ccncc1 [Milrinone] | -4.22 | -1.03 | 2.14 | 0.444 | 8.34
N=C(N)NCCC[C@@H](NC(=O)[C@@H]1CCCN1C(=O)[C@@H]1CSSCCC(=O)N[C@@H](Cc2ccc(O)cc2)C(=O)N[C@@H](Cc2ccccc2)C(=O)N[C@@H](CCC(N)=O)C(=O)N[C@@H](CC(N)=O)C(=O)N1)C(=O)NCC(N)=O [Desmopressin (trifluoroacetate salt)] | 0.805 | -0.652 | 28.8 | -4.29 | 5.42
COc1cc2nc(N3CCN(C(=O)c4ccco4)CC3)nc(N)c2cc1OC [Prazosin (hydrochloride)] | 20.4 | 2.07 | 11.2 | -7.66 | 6.47
Nc1cc(Cl)c(N=C2NCCN2)c(Cl)c1 [Apraclonidine (hydrochloride)] | 8.82 | 7.97 | -13.7 | -0.961 | -2.54
COc1cccc2c1C(=O)c1c(O)c3c(c(O)c1C2=O)C[C@@](O)(C(=O)CO)C[C@@H]3O[C@H]1C[C@H](N)[C@@H](O)[C@H](C)O1 [Epirubicin (hydrochloride)] | 9.14 | 0.312 | -7.5 | 5.65 | 1.76
CC(=O)Oc1ccccc1C(=O)O [Aspirin] | -1 | 2.44 | 2.02 | 1.42 | 2.52
C[C@@H]1O[C@@H]1P(=O)(O)O [Fosfomycin Trometamol] | 3.54 | -4.33 | -4.99 | -4.72 | -4.51
C#C[C@]1(O)CC[C@H]2[C@@H]3CCC4=CC(=O)CC[C@@H]4[C@H]3CC[C@@]21C [Norethindrone] | 4.84 | -3.95 | -0.842 | 2.6 | 11.2
CN(C)CC/C=C1/c2ccccc2COc2ccc(CC(=O)O)cc21 [Olopatadine (hydrochloride)] | 2.11 | -1.34 | -6.94 | 3.84 | 2.97
CCS(=O)(=O)CCn1c([N+](=O)[O-])cnc1C [Tinidazole] | 0.787 | 3.72 | 7.24 | 0.838 | 7.16
O=C(O)CCCc1ccccc1 [Sodium 4-Phenylbutyrate] | -1.36 | 2.31 | -3.38 | 1.43 | 5.24
C[C@H]1COc2c(N3CCN(C)CC3)c(F)cc3c(=O)c(C(=O)O)cn1c23 [Levofloxacin] | -4.09 | 1.07 | 16.5 | 2.74 | 4.84
O=C(O)COCCN1CCN(C(c2ccccc2)c2ccc(Cl)cc2)CC1 (stereo not given) [Cetirizine (hydrochloride)] | -1.62 | 2.46 | 4.04 | -2.99 | 6.72
CN(C)CCOC(=O)C(c1ccccc1)C1(O)CCCC1 (stereo not given) [Cyclopentolate (hydrochloride)] | -10.4 | -4.29 | -7.59 | -2.76 | -2.74
CC(C)CCCCC(=O)N[C@@H](CCNCS(=O)(=O)O)C(=O)N[C@H](C(=O)N[C@@H](CCNCS(=O)(=O)O)C(=O)N[C@H]1CCNC(=O)[C@H]([C@@H](C)O)NC(=O)[C@H](CCNCS(=O)(=O)O)NC(=O)[C@H](CCNCS(=O)(=O)O)NC(=O)[C@H](CC(C)C)NC(=O)[C@@H](CC(C)C)NC(=O)[C@H](CCNCS(=O)(=O)O)NC1=O)[C@@H](C)O.CC[C@@H](C)CCCCC(=O)N[C@@H](CCNCS(=O)(=O)O)C(=O)N[C@H](C(=O)N[C@@H](CCNCS(=O)(=O)O)C(=O)N[C@H]1CCNC(=O)[C@H]([C@@H](C)O)NC(=O)[C@H](CCNCS(=O)(=O)O)NC(=O)[C@H](CCNCS(=O)(=O)O)NC(=O)[C@H](CC(C)C)NC(=O)[C@@H](CC(C)C)NC(=O)[C@H](CCNCS(=O)(=O)O)NC1=O)[C@@H](C)O [Colistin Methanesulfonate (sodium salt)] | 20.4 | -4.76 | 4.65 | 0.808 | -2.32
